An excerpt weighted towards active compounds, which were near 2.8% of everything screened.
MsrA inh: bovine MsrA inhibition; AID 651718; purified bovine MsrA, absorbance read-out; inhibition, % at 15.5 µM; 360,000 tested, 0.75% active;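 further: 0% = vehicle wells with enzyme and 100% = reference inhibitor wells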
SMARCA2 activ: increases SMARCA2 function in MMTV reporter cells; MG213 cells, MMTV-luciferase reporter, dexamethasone, overnight; activation, % at 9.1 µM; 370,000 tested, 1% active; in the data active means activation above about 7.8%;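 further: 0% = vehicle wells and 100% = reference activator wells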
proKLK7 act: proKLK7 (human) activation, primary screen | purified proKLK7, EDANS-DABCYL substrate fluorescence; 100% is mature enzyme control, 0% vehicle | 370,000 tested, 0.9% active | activation, % at 7 µM;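 active means activation above the mean of all tested compounds plus 3 SD, computed per campaign excluding outliers beyond control limits, cut at about 13% in these data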
Target sequence (P49862 whole entry, looked up): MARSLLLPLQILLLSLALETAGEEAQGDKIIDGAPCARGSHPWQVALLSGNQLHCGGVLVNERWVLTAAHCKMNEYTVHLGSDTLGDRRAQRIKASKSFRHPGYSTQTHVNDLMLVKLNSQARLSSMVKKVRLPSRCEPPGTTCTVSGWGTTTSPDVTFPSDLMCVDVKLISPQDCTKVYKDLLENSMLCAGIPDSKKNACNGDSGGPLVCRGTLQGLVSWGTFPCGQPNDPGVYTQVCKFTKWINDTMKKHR
MsrA act: bovine methionine sulfoxide reductase A activation. AID 602163. purified bovine MsrA, absorbance read-out. activation, % at 10.6 µM. 360,000 tested, 0.3% active; in the data active means activation above about 7.5%;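 further: 0% = vehicle and 100% = reference activator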
MsrA inh confirm: bovine MsrA inhibition, confirmed | shares compounds with MsrA inh | purified bovine MsrA, absorbance read-out | inhibition, % at 15.5 µM | 2,300 tested, 41% active;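 further: coupled to thioredoxin reductase with NADPH and selenocystamine and DMSO as substrate; 0% = vehicle only and 100% = full effect of reference inhibitor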
The depositor's hits bear a star; x = no result given. Unless noted, no stated cut-off is given here; in the data, active means inhibition above about 4.5%; inactive means the rest.

SMILES	MsrA inh	SMARCA2 activ	proKLK7 act	MsrA act	MsrA inh confirm
O=C(c1ccc(Br)cn1)N1CCC(Oc2cccnc2)CC1	x	2.8	0.7	x	x
CCOC(=O)C1(COCc2ccccc2)CCCCC1=O (configuration not stated)	-0.1	1.9	0.1	-7.0	x
COc1ccccc1/C=C/C=N/NC(=O)Cc1cccn1C	5.8*	-0.5	-3.6	-2.4	4.9*
COc1cc(/C=N/Nc2ccccn2)cc(OC)c1O	6.0*	-2.5	-1.2	-4.3	4.5
COc1ccc(/C=N/n2c(C3CCCCC3)n[nH]c2=S)c(OC)c1	8.8*	-2.9	0.5	0.5	8.6*
O=C(Nc1ncc2c(n1)-c1ccccc1OC2)c1cccc([N+](=O)[O-])c1	0.6	1.6	2.0	-0.4	x
O=C(CN1C(=O)S/C(=C\c2cccs2)C1=O)Nc1ccc(C(=O)O)c(O)c1	5.3*	0.1	-0.4	-5.2	6.0*
O=C(CN1C(=O)S/C(=C\c2cccs2)C1=O)Nc1ccc(O)c(C(=O)O)c1	5.3*	1.9	0.8	-4.2	5.8*
CCOC(=O)C1CCCN(C(=O)c2cnn3c(C(F)F)cc(-c4ccc(C)cc4)nc23)C1 (configuration not stated)	29.1*	-2.3	-9.6	5.6	23.1*
CC(/C=C/c1ccc2c(c1)OCO2)=N/NC(=O)c1ccncc1	5.6*	1.7	1.5	-7.4	8.6*
CC(=O)N(C(C)=O)S(=O)(=O)c1ccc(N=NN2CCCCC2)cc1	5.0*	0.1	0.3	-2.4	3.9
Cc1noc(C)c1-c1ccc(C(=O)NCCN2CCOCC2)c2occc12	-0.7	-2.7	0.2	-1.0	x
COc1ccc(/C=N/NC(=S)NCc2ccccc2)cc1OC	2.4	-4.1	-0.1	-10.7	x
CC(/C=C/c1ccc2c(c1)OCO2)=N/NC(=O)c1ccc(C)nc1	5.4*	-2.4	0.1	-1.9	7.1*
C=CCn1c(SCC(=O)Nc2cc(OC)c(NC(=O)c3ccco3)cc2OC)nnc1-c1ccncc1	4.7*	-5.5	0.6	-4.6	2.0
CCOCCn1c(CN2CCN(CC)CC2)nc2c1c(=O)n(C)c(=O)n2C	1.2	-1.5	0.6	-0.7	x
C/C(=N\NC(=O)c1ccc(N/N=C(\C)c2ccncc2)cc1)c1ccncc1	5.8*	1.8	-3.1	-0.3	6.2*
COc1ccc(C2=NS(=O)(=O)N(C)C(C(=O)N3CCC(C(N)=O)CC3)=C2)cc1	6.1*	-3.6	0.3	-4.4	3.3
CC(/C=C/c1ccc2c(c1)OCO2)=N/NC(=O)c1cccnc1	7.2*	-2.2	-0.7	-3.9	5.5*
COc1ccc(Cn2nnnc2CN(Cc2cc3cccc(C)c3[nH]c2=O)C2CCCC2)cc1	0.0	0.3	-0.6	-0.3	x
CCOc1cc(S(=O)(=O)NCc2ccco2)c(OCC)cc1-n1cnnn1	7.7*	-1.4	0.3	-3.0	3.4
Cc1cc(N2CCCC2)c(C)cc1C=O	5.1*	-1.0	0.1	-1.6	2.0
Cc1cccc(C(=O)Nc2ccc(C(=O)N/N=C/c3ccc(C)o3)cc2)c1	6.4*	-2.2	-0.7	-12.4	4.3
CCn1c(SCC(=O)Nc2cccc(NC(=O)c3ccco3)c2)nnc1-c1cccs1	-0.1	0.4	0.6	-8.5	x
O=C(Cn1nc(-c2ccccc2)ccc1=O)NCCc1ccc(F)cc1	x	-3.4	-0.3	x	x
SMILES	MsrA inh	SMARCA2 activ	proKLK7 act	MsrA act	MsrA inh confirm
COc1ccc([N+](=O)[O-])cc1NC1CCN(C(=O)c2cccs2)CC1	1.3	2.2	0.0	-11.1	x
Cn1cnc([N+](=O)[O-])c1S(=O)(=O)Oc1ccc(Cl)cc1	23.1*	-1.3	-0.5	-1.5	13.3*
Cc1cc2c(c(=O)o1)[C@@]1(C(=O)Nc3ccccc31)C1=C(CCCC1=O)O2	0.2	1.1	0.1	x	x
Cc1ccc(C2=CC(c3cccs3)n3nnnc3N2)cc1 (configuration not stated)	1.2	-0.2	0.0	-1.4	x
C#CCNC(=O)C[C@H]1C[C@@]2(C(=O)OCC)CCCC3=C2N(CCC3)C1=O	x	-0.8	0.0	x	x
COc1cc(/C=N/NC(=O)c2cccs2)ccc1OCc1ccccc1	2.3	-1.6	0.6	-17.2	x
O=C(NCCCN1CCOCC1)C1CC(=O)N(c2ccccc2)C1 (configuration not stated)	1.3	-3.0	1.1	-1.0	x
COCCn1nnnc1CN1CCC(O)(c2cccc(C(F)(F)F)c2)CC1	0.6	-2.1	0.0	-2.6	x
CC(OC(=O)CC1CCCCC1)C(=O)Nc1cccc(C#N)c1 (configuration not stated)	-0.3	-2.7	-0.1	-9.9	x
Cc1[nH]c2ccc(C(=O)OCCN(C)C)cc2c1C	0.5	0.6	-0.5	-2.4	x
O=C(N/N=C/c1ccc(Cl)cc1Cl)c1ccncc1	1.0	0.5	0.3	-3.1	x
CCOc1cc(S(=O)(=O)NC2CC2)c(OCC)cc1-n1cnnn1	25.5*	-1.0	2.8	-1.8	22.7*
O=[N+]([O-])c1ccc2[nH]c(O)c(N=NC3CS(=O)(=O)CC3O)c2c1 (configuration not stated)	5.2*	-0.6	0.3	-4.7	5.0*
COc1ccc(C2=NS(=O)(=O)N(C)C(C(=O)N3CCCCC3C)=C2)cc1 (configuration not stated)	5.9*	2.3	1.5	-5.8	2.9
Oc1ccc2ccccc2c1C=Nc1ccc(N2CCOCC2)cc1	0.1	1.1	0.1	x	x
COc1ccc(-c2oc3ccc(-c4ccc5c(c4)OCO5)cc3c2C#CC2(O)CCCCC2)cc1	5.2*	-0.2	-7.7	-4.2	3.0
COc1ccc(C2Nc3ccccc3C(=O)N2Cc2ccccc2)cc1CN1CCOCC1 (configuration not stated)	0.0	-0.6	-3.6	-1.1	x
Cc1cc2c(cc(C(=O)OCC(=O)NCc3ccco3)n2C)s1	0.9	-2.0	0.3	-2.6	x
COc1ccccc1/C=C\C=N\NC(=O)CCn1nnc2ccccc21	5.0*	-1.1	-1.3	-10.8	3.7
O=c1c2c(n3nnnc3n1Cc1ccc(Cl)cc1)-c1ccccc1CC21CCCC1	x	-2.9	-0.8	x	x
COc1ccc(Cc2c(-c3cccc(Cl)c3)nc3c(C)cc(Br)cn23)c(C)c1	1.1	-4.9	-0.1	-5.6	x
C=CCNc1sc(C(=O)C2CC2)c(N)c1C#N	6.4*	1.4	0.2	-8.0	4.8*
O=[N+]([O-])c1ccc(N2CCN(S(=O)(=O)c3ccccc3)CC2)cc1NCc1cccnc1	9.1*	-1.5	0.1	-6.5	1.6
CCC(=O)c1ccc(/C=C/c2nc3ccccc3n2C)o1	5.2*	2.5	4.6	-5.8	2.0
COC(=O)[C@@]1(Cc2ccc(F)cc2)[C@H]2c3cc(C(=O)N(C)C)n(CCc4c[nH]c5ccc(O)cc45)c3C[C@H]2CN1C(=O)c1ccccc1	-0.2	-1.0	0.6	-1.8	x
SMILES	MsrA inh	SMARCA2 activ	proKLK7 act	MsrA act	MsrA inh confirm
COc1cc(C(=O)C(=O)c2ccc(O)c(OC)c2)ccc1O	6.4*	1.9	0.1	-4.2	4.2
CCCCOCCCNC(=O)C[C@@H]1C[C@@]2(C(=O)OCC)CCC=C2N(Cc2ccc3c(c2)OCO3)C1=O	-0.7	0.8	0.3	0.3	x
N#C/C(=C\Nc1ccccc1O)c1nc2ccccc2o1	9.7*	-1.3	-0.9	-11.8	7.7*
N#Cc1ccccc1NC(=O)c1ccccc1OCC(=O)Nc1ccc2c(c1)oc1ccccc12	1.2	-3.1	0.3	1.4	x
O=C(Nc1nc2ncccn2c1-c1ccccc1)C1CC1	x	-0.7	12.1	x	x
Cc1nc(CS(=O)(=O)c2ccc(Cl)cc2)cc(Sc2ccccc2Cl)n1	2.7	2.4	0.9	-3.7	x
CSc1ccc(C(=O)Nc2cc(S(=O)(=O)N3CCOCC3)ccc2N2CCOCC2)cc1[N+](=O)[O-]	0.3	-1.8	-0.6	0.6	x

From PubChem BioAssay
